Hit rate of the full screen: of about 330,000 compounds, about 1,900 (0.58%) were called active. Roughly 4% stayed inconclusive and do not appear here. Not all results are given here. Potency and affinity values are given separately. A number with no mark means an inactive call. Rule as the data show it: inconclusive = inhibition above about 70% without an active follow-up result; inactive = below that.
Experiment: M. tuberculosis growth inhibition, HTS (AID 449762);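 also: bacterial growth assessed after seven days of incubation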
Details: M. tuberculosis H37Rv growth inhibition, 7H9 media; at 25 µM; hits give high values

Structure (SMILES)	inhibition [%]
C/C=C(\C)C(=O)NCCN1C2=NC[C@H](C)N2C[C@@H]1Cc1ccc(OC)cc1	0.12
CC(=O)c1ccc(N2CCC(c3cc(-c4ccc(Cl)cc4)n[nH]3)CC2)c([N+](=O)[O-])c1	-1.54
COc1ccc(OC)c(-c2cc(C3CCN(c4cc(Cl)nc(N)n4)CC3)[nH]n2)c1	-10.8
Nc1nc(Cl)cc(N2CCC(c3cc(-c4ccc(Cl)cc4)n[nH]3)CC2)n1	4.43
COc1ccc(-c2cc(C3CCN(c4ccc(C(C)=O)cc4[N+](=O)[O-])CC3)[nH]n2)cc1	2.56
Cc1cc(OCC(=O)NCc2ccccn2)c2c(C)c(Cc3ccccc3)c(=O)oc2c1	3.29
O=C(CN(Cc1cccs1)C(=O)CN1C(=O)COc2ccccc21)NCc1ccco1	-10.2
COc1ccc(S(=O)(=O)N2CCN(C(=O)CCNC(=O)c3ccccc3Cl)CC2)cc1	-12.2
COc1cc(OC)nc(Oc2cc(/C=N/O)ccc2OC)n1	6.12
O=C(O)c1ccccc1NS(=O)(=O)c1ccc(NN=Cc2ccc(F)cc2)c([N+](=O)[O-])c1	9.86
OC1(c2ccc(F)cc2)CCN(Cc2nnnn2Cc2cccs2)CC1	5.23
O=C(O)CSc1nnnn1-c1ccc2c(c1)OCCO2	-0.83
CC(C)OC(=O)CSc1nnnn1-c1ccc2c(c1)OCCO2	-0.39
O=C(NCCC1=CCCCC1)C1CCN(S(=O)(=O)c2cccc(C(F)(F)F)c2)CC1	5.79
CSc1nsc(SCCN2C(=O)c3ccccc3C2=O)n1	2.52
CCOC(=O)CSc1nn(C)c(=S)s1	0.33
Cc1cc(C)nc(NC(=O)CSc2nn(-c3ccccc3)c(=S)s2)n1	-0.15
CCOC(=O)CSc1nnc(-c2ccccc2)c(=O)[nH]1	-2.8
Nc1nnc(SCCN2C(=O)c3ccccc3C2=O)s1	-1.41
CCOC(=O)CSc1snnc1C	-6.63
Cc1ccc(NC(=S)N(CCN(C)C)C(C)c2cccnc2)c(C)c1 (stereo not given)	4.11
COC(=O)c1cc(OC)c(OC)cc1NC(=O)c1c(-c2ccccc2Cl)noc1C	-3.97
Cc1ccc(-c2csc(NC(=O)c3ccccc3Cl)c2C(=O)O)cc1	13.9

Structure (SMILES)	inhibition [%]
CSc1cccc(NC(=O)C2C3C=CC4(O3)C2C(=O)N(CCCN2CCOCC2)C4C(=O)NC2CCCCC2)c1 (stereo not given)	3.36
O=C(c1ccccc1F)N1CCN(S(=O)(=O)c2ccc3ccccc3c2)CC1	7.72
COc1ccc(NS(=O)(=O)c2cc(NC(=O)C3CC3)ccc2N2CCCCC2)cc1	1.69
CC(=O)N1CCn2c3c(c4cc(C)ccc42)CCCC31 (stereo not given)	4.84
Cc1ccc2c(c1)c1c3n2CCN(C(=O)CN2CCN(C)CC2)C3CCC1 (stereo not given)	-3.37
CC(C)CCN1CCN(CC(c2ccccc2)c2ccccc2)CC1CCO (stereo not given)	-4.44
COCCn1c(=N)c(C(=O)NCc2ccco2)cc2c(=O)n3cc(C)ccc3nc21	0.47
Cc1ccc(Cn2c(=N)c(C(=O)NCc3ccco3)cc3c(=O)n4ccccc4nc32)cc1	4.13
COc1ccc(NC(=O)CN2CCN(c3nc(-c4ccc(F)cc4)cs3)CC2)c(OC)c1	8.68
O=[N+]([O-])c1ccc(F)c(N=Cc2ccc(Br)s2)c1	1.92
COc1ccc(-c2coc3cc(OC(=O)N4CCOCC4)ccc3c2=O)cc1	10.6
CCN(CC)C(=O)Oc1ccc2c(=O)c(-c3ccccc3)coc2c1	64.8
CCOc1ccc(N(CC(=O)Nc2cc(C)cc(C)c2)S(C)(=O)=O)cc1	7.61
N#C/C(=C/c1ccccc1[N+](=O)[O-])C(=O)NCc1ccco1	-4.24
CCCCSC1=NN1c1nc(N)nc(C)c1CC	-7.73
CC1CN(C(=S)c2cccc([N+](=O)[O-])c2)CC(C)O1 (stereo not given)	-2.37
CC1CN(C(=O)c2cc([N+](=O)[O-])cc([N+](=O)[O-])c2)CC(C)O1 (stereo not given)	-5.16
Cc1nn(CC(C)C(=O)N2CCN(S(=O)(=O)c3ccc(Cl)cc3)CC2)c(C)c1C (stereo not given)	-2.72
CCCCCCCCc1nc(SC(C)C(=O)O)n[nH]1 (stereo not given)	-1.56
COc1ccc(C2Nc3ccccc3NC3=C2C(=O)CC(C)(C)C3)c(OC)c1OC (stereo not given)	8.53
COc1ccc(NC(=O)c2ccc([N+](=O)[O-])o2)cc1	6.03
COc1ccc(-c2nnc(NC(=O)CS(=O)(=O)c3ccc(F)cc3)o2)c(OC)c1	7.17
COc1ccc(S(=O)(=O)N(C)CC(=O)NCc2ccco2)cc1Cl	2.22

Structure (SMILES)	inhibition [%]
CCCn1nnc(NC(=O)COc2ccccc2Cl)n1	-5.02
CCCn1nnc(NC(=O)COc2ccc(C3CCCCC3)cc2)n1	-1.63
Cc1cc(C(=O)N(C)CC2CCCN(CCc3ccc(F)cc3)C2)c(C)o1 (stereo not given)	-2.12
N=C1c2ccccc2CN1NC(=O)COc1ccc(Cl)cc1	-8.46
CCc1nn(CCCC(=O)N2CCc3ccccc3C2)c(=O)c2cc3occc3n12	-0.11
CC(=O)c1ccc(NC(=O)CSc2cn[nH]n2)cc1	4.87
CCOc1ccc(-n2c(SCC(=O)Nc3ccc(C(=O)O)cc3)nc3ccccc3c2=O)cc1	1.72
COc1cccc(NC(=O)CSc2nc(O)c(C)c(=O)n2-c2ccc(C)cc2)c1	-11.9
Cc1ccc(NC(=O)CSc2cn[nH]n2)cc1	-2.03
Cc1nnc(NC(=O)CSc2nnc(Cc3cccn3C)n2C)s1	-5.68
Cc1ccc(S(=O)(=O)N(C)C)cc1NC(=O)c1cccnc1Oc1ccccc1	-2.85
O=C(Nc1ccc2c(c1)OCO2)c1cnn2c1NC(c1ccco1)CC2C(F)(F)F (stereo not given)	-5.12
COc1ccc(-c2[nH]ncc2CN(C)Cc2ccccn2)c(OC)c1	4.69
O=C(NCc1ccccn1)c1cc2c(ccc3ccccc32)oc1=O	-2.34
CCOC(=O)N1CCC(N2Cc3cccc(C(=O)Nc4cc(F)ccc4F)c3C2=O)CC1	-1.17
CCOC(=O)c1ccccc1NC(=O)c1cccc2c1C(=O)N(C1CCN(C(=O)OCC)CC1)C2	-3.66
Cc1ccc(C2C3=C(CCCC3=O)N=C3c4ccccc4C(=O)C32)cc1 (stereo not given)	4.41
O=C1CCCC2=C1C(c1ccccc1)C1C(=O)c3ccccc3C1=N2 (stereo not given)	0.55
CCO[C@@H]1OC(C(=O)NCc2ccccc2)=C[C@H](C)[C@H]1CCCO	0.33
CCOC(=O)CSC1=C(C#N)C(C)C2=C(CCCC2=O)N1 (stereo not given)	10.6
CCOC(=O)CSC1=C(C#N)C(c2ccccc2C)C2=C(CCCC2=O)N1 (stereo not given)	-2.12
Clc1cccc(CN2CCSCC2)c1Cl	5.96
O=C(OCc1ccc(O)cc1)c1c(-c2ccsc2)oc2ccc(N3CCOCC3)cc12	-0.88

Structure (SMILES)	inhibition [%]
COc1ccc(/C=C/c2c(-c3cccc(C)c3)oc3ccc(N4CCOCC4)cc23)cc1	-2.46
COc1ccc(-c2noc(-c3ccco3)n2)cc1OC	-0.61
COc1ccc(-c2cc(C(=O)O)c3c(C)nn(-c4ccccn4)c3n2)cc1	10.2
CCOC(=O)c1cc(-c2ccncc2)nc2c1c(C)nn2-c1ccccn1	0.76
O=C(NC1CCCC1)C(c1ccncc1)N(C(=O)c1csnn1)C1CCCC1 (stereo not given)	3.35
Cc1nnsc1S(=O)(=O)c1ccccc1	-0.59
Nc1nc(-c2ccc(Cl)cc2)c(S(=O)(=O)c2ccccc2)s1	-1.98
COc1ccc(N(CC(=O)NC2CCCC2)S(=O)(=O)c2c(C)[nH]c(=O)[nH]c2=O)cc1	-3.45
Cc1ccc(OCCNC(=O)CNC(=O)c2ccc(C)cc2)cc1	5.29
Cc1ccc(OCc2cc(C(=O)N(C)Cc3nccn3C)no2)cc1C	8.06
Cc1cc(CN(C)C(=O)c2cc(COc3ccc(C)c(C)c3)on2)on1	7.13
Nc1c(C(=O)c2ccc(Cl)cc2)oc2ccccc12	-21.2
Cc1cc(C)c(NC(=O)C(C)(C)C)c(Cl)c1	-1.65
COc1ccc(C(CNC(=O)C(C)(C)Oc2ccc(Cl)cc2)N2CCCC2)cc1 (stereo not given)	-9.42
COc1ccc(C(CNC(=O)C(C)(C)Oc2ccc(Cl)cc2)N2CCCCC2)cc1 (stereo not given)	-12.8
CCN(CC)S(=O)(=O)c1ccc(NC(=O)c2ccc(Cl)nc2)cc1	4
O=C(O)c1ccccc1/C=N/Nc1ccc(S(=O)(=O)N2CCCC2)cc1[N+](=O)[O-]	-1.83
COc1ccc(Cc2nc3ccc(C(=O)N(C)C(C)c4nccs4)cc3o2)cc1 (stereo not given)	1.57
COc1ccc(-c2ccc([C@H]3[C@H]4C=CC[C@@H](C)[C@@H]4C(=O)N3Cc3ccccc3)c(F)c2)cc1C	-3.73
CCC(C)n1ncn(-c2ccc(N3CCN(c4ccc(OCC5COC(Cn6cncn6)(c6ccc(Cl)cc6Cl)O5)cc4)CC3)cc2)c1=O (stereo not given)	-3.37
CC1(c2ccc(Cl)cc2Cl)OCC(Cn2ccnc2)O1 (stereo not given)	-2.41

From PubChem BioAssay AID449762 (Southern Research Specialized Biocontainment Screening …, 2010)
